Data taken from PubChem BioAssay (EPA / NIEHS).
The source made the active and inactive calls. Rule for the calls: active = hit-call score of the fitted dose curve at least 0.9, where 1 is the maximum; inactive = score below 0.9.

Key:
[1] = read-out: Interleukin-8 (IL8), CXCL8 (gene 3576); experiment: BSK_CASM3C_IL8: BioMAP Diversity Plus: CASM3C Assay for Interleukin-8 (IL8) Biomarker Activity (AID 2283042); conditions: primary human coronary artery smooth muscle cells; actives raise or lower the signal;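 note: IL-8 protein level quantified by ELISA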
[2] = read-out: Human Leukocyte Antigen - DR isotype (HLADR), HLA-DRA (gene 3122); experiment: BSK_CASM3C_HLADR: BioMAP Diversity Plus: CASM3C Assay for Human Leukocyte Antigen - DR isotype (HLADR) Biomarker Activity (AID 2283043); conditions: primary human coronary artery smooth muscle cells; actives raise or lower the signal;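 note: cell-surface HLA-DR protein level quantified by ELISA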
[3] = read-out: Macrophage colony-stimulating factor (MCSF), CSF1 (gene 1435); experiment: BSK_CASM3C_MCSF: BioMAP Diversity Plus: CASM3C Assay for Macrophage colony-stimulating factor (MCSF) Biomarker Activity (AID 2283044); conditions: primary human coronary artery smooth muscle cells; actives raise or lower the signal;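 note: M-CSF protein amount quantified by ELISA after 24 h exposure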
[4] = read-out: Low-density lipoprotein receptor (LDLR), LDLR (gene 3949); experiment: BSK_CASM3C_LDLR: BioMAP Diversity Plus: CASM3C Assay for Low-density lipoprotein receptor (LDLR) Biomarker Activity (AID 2283045); conditions: primary human coronary artery smooth muscle cells; actives raise or lower the signal;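 note: LDLR protein level on the cell surface quantified by ELISA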
[5] = read-out: Monocyte Chemoattractant Protein-1 (MCP1), CCL2 (gene 6347); experiment: BSK_CASM3C_MCP1: BioMAP Diversity Plus: CASM3C Assay for Monocyte Chemoattractant Protein-1 (MCP1) Biomarker Activity (AID 2283046); conditions: primary human coronary artery smooth muscle cells; actives raise or lower the signal;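 note: MCP-1 level quantified by ELISA 24 h after dosing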
[6] = BSK_CASM3C_Proliferation: Cell Proliferation Assessment in the BioMAP Diversity Plus: CASM3C Assay (AID 2283047); conditions: primary human coronary artery smooth muscle cells;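 note: sulforhodamine B total protein stain as relative cell number at 560 nm; sub-confluent cells exposed 48 h before staining; fitted both ways against DMSO so gain or loss of cell number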
[7] = read-out: Monokine induced gamma interferon (MIG), CXCL9 (gene 4283); experiment: BSK_CASM3C_MIG: BioMAP Diversity Plus: CASM3C Assay for Monokine induced gamma interferon (MIG) Biomarker Activity (AID 2283048); conditions: primary human coronary artery smooth muscle cells; actives raise or lower the signal;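 note: MIG protein level measured by ELISA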
[8] = read-out: serum amyloid A (SAA), SAA1 (gene 6288); experiment: BSK_CASM3C_SAA: BioMAP Diversity Plus: CASM3C Assay for serum amyloid A (SAA) Biomarker Activity (AID 2283049); conditions: primary human coronary artery smooth muscle cells; actives raise or lower the signal;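 note: SAA protein level quantified by ELISA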
[9] = BSK_CASM3C_SRB: Viability Assessment in the BioMAP Diversity Plus: CASM3C Assay (AID 2283050); conditions: primary human coronary artery smooth muscle cells;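 note: cells exposed to compound for 24 h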
[10] = read-out: Thrombomodulin, THBD (gene 7056); experiment: BSK_CASM3C_Thrombomodulin: BioMAP Diversity Plus: CASM3C Assay for Thrombomodulin Biomarker Activity (AID 2283051); conditions: primary human coronary artery smooth muscle cells; actives raise or lower the signal;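 note: thrombomodulin protein level measured by ELISA 24 h after dosing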
[11] = read-out: Tissue Factor, F3 (gene 2152); experiment: BSK_CASM3C_TissueFactor: BioMAP Diversity Plus: CASM3C Assay for Tissue Factor Biomarker Activity (AID 2283052); conditions: primary human coronary artery smooth muscle cells; actives raise or lower the signal;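 note: cell surface tissue factor protein level read by ELISA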
[12] = read-out: Urokinase-type plasminogen activator receptor (uPAR), PLAUR (gene 5329); experiment: BSK_CASM3C_uPAR: BioMAP Diversity Plus: CASM3C Assay for Urokinase-type plasminogen activator receptor (uPAR) Biomarker Activity (AID 2283054); conditions: primary human coronary artery smooth muscle cells; actives raise or lower the signal;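 note: cell-surface uPAR protein level quantified by ELISA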
[13] = read-out: Vascular cell adhesion molecule 1 (VCAM1), VCAM1 (gene 7412); experiment: BSK_CASM3C_VCAM1: BioMAP Diversity Plus: CASM3C Assay for Vascular cell adhesion molecule 1 (VCAM1) Biomarker Activity (AID 2283055); conditions: primary human coronary artery smooth muscle cells; actives raise or lower the signal;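 note: VCAM-1 protein level quantified by ELISA on the cells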
[14] = read-out: Collagen III, COL3A1 (gene 1281); experiment: BSK_hDFCGF_CollagenIII: BioMAP Diversity Plus: hDFCGF Assay for Collagen III Biomarker Activity (AID 2283056); conditions: primary human foreskin fibroblasts; actives raise or lower the signal
Summary of the method: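 Human foreskin fibroblast primary cultures sampled 24 h after dosing; Collagen III quantified by ELISA. Signal fitted bidirectionally against DMSO baseline.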

[15] = read-out: Epidermal growth factor receptor (EGFR), EGFR (gene 1956); experiment: BSK_hDFCGF_EGFR: BioMAP Diversity Plus: hDFCGF Assay for Epidermal growth factor receptor (EGFR) Biomarker Activity (AID 2283057); conditions: primary human foreskin fibroblasts; actives raise or lower the signal
Summary of the method: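 Primary human foreskin fibroblasts (hDFCGF system), sampled 24 h after dosing; EGFR quantified by ELISA. Bidirectional fit relative to DMSO baseline; SRB total-protein staining in parallel cultures for cytotoxicity.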

[16] = read-out: Interleukin-8 (IL8), CXCL8 (gene 3576); experiment: BSK_hDFCGF_IL8: BioMAP Diversity Plus: hDFCGF Assay for Interleukin-8 (IL8) Biomarker Activity (AID 2283058); conditions: primary human foreskin fibroblasts; actives raise or lower the signal
Summary of the method: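 Primary human foreskin fibroblasts (hDFCGF system) dosed with chemical; IL-8 measured by ELISA 24 hours later. Bidirectional curve fitting relative to DMSO baseline; cytotoxicity tracked in parallel cultures by SRB total protein staining.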

[17] = BSK_hDFCGF_Proliferation: Cell Proliferation Assessment in the BioMAP Diversity Plus: hDFCGF Assay (AID 2283059); conditions: primary human foreskin fibroblasts;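 note: curves fitted for both rise and fall of signal versus DMSO baseline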
Summary of the method: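 Sub-confluent human foreskin fibroblast cultures receive test chemical […]. Relative cell number is quantified by sulforhodamine B staining (0.1%, after 10% TCA fixation) at 560 nm, with bidirectional fitting referenced to DMSO.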

[18] = read-out: Macrophage colony-stimulating factor (MCSF), CSF1 (gene 1435); experiment: BSK_hDFCGF_MCSF: BioMAP Diversity Plus: hDFCGF Assay for Macrophage colony-stimulating factor (MCSF) Biomarker Activity (AID 2283060); conditions: primary human foreskin fibroblasts; actives raise or lower the signal
Summary of the method: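 Human foreskin fibroblast primary cultures; M-CSF measured by ELISA 24 hours after chemical dosing. Bidirectional fitting relative to DMSO, with overt cytotoxicity tracked by parallel SRB total-protein staining (0.1% SRB, 10% TCA fixation, 560 nm).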

[19] = BSK_hDFCGF_SRB: Viability Assessment in the BioMAP Diversity Plus: hDFCGF Assay (AID 2283061); conditions: primary human foreskin fibroblasts;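 note: cells exposed to compound for 24 h before the read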
Summary of the method: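 Human foreskin fibroblasts in 96-well plates were treated 24 h. Total protein was measured by 0.1% SRB staining after 10% TCA fixation, read at 560 nm. Data were fitted bidirectionally against DMSO.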

Measured: AC50

CCOC(=O)CC(SP(=S)(OC)OC)C(=O)OCC (stereo unspecified)
inactive: all assays above

CCOC(=O)C(Cl)Cc1cc(-n2nc(C)n(C(F)F)c2=O)c(F)cc1Cl (stereo unspecified)
inactive: all assays above

CC(C)Oc1cc(-n2nc(C(C)(C)C)oc2=O)c(Cl)cc1Cl
active: [6] 29 µM | [10] 25.7 µM | [17] 29.5 µM | [18] 15.2 µM | [19] 28.6 µM
inactive: all other assays above

C#CCOS(=O)OC1CCCCC1Oc1ccc(C(C)(C)C)cc1 (stereo unspecified)
active: [2] 9.71 µM | [3] 27 µM | [5] 29.8 µM | [6] 16.5 µM | [8] 5.32 µM | [9] 20 µM | [10] 5.22 µM | [12] 11.2 µM | [14] 1.27 µM | [16] 15.3 µM | [17] 2.73 µM | [18] 4.84 µM | [19] 3.73 µM
inactive: [1] | [4] | [7] | [11] | [13] | [15]
